Experimental data from the supplement of paper PMC10849652.
About 7,900 targets were measured; listed, in parts, are those with a hit and a random draw of the rest. About 0.6% of all pairs of compound and target were hits. A number with no mark means an inactive call.

What was measured:
Assay in all cases: log2 fold change, soluble protein after heating vs DMSO (PISA); higher = thermal stabilisation; K562 cells, 10 uM, 30 min; active = over 0.2 and 3.5 SD of the protein, either way, in both replicates (recomputed)
[1] = compound: CC[C@@H]1C(=O)N(C)c2cnc(Nc3ccc(C(=O)NC4CCN(C)CC4)cc3OC)nc2N1C1CCCC1
Summary of the method: (§1)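 K562 cells at 2×10^6 cells/mL were treated for 30 min with 10 μM compound, and aliquots were heated for 3 min over 48°C-58°C before pooling. Extraction used PBS with 0.5% NP-40 at 4°C, and soluble protein was the supernatant after 21,000xg for 90 min, measured by TMTpro 16plex LC-MS/MS with channel sums equalised. Thermal stability values, relative to control samples and from duplicates, are log2 fold changes.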

[2] = compound: CC[C@@H]1C(=O)N(C)c2cnc(Nc3ccc(C(=O)N[C@H]4CC[C@H](N5CCN(CC6CC6)CC5)CC4)cc3OC)nc2N1C(C)C [volasertib]
Summary of the method: as §1

[3] = compound: CC[C@H](C)N1C=C(C2=C(C=C(C=C21)C3=CN=C(C=C3)N4CCNCC4)C(=O)NCC5=C(C=C(NC5=O)C)C)C
Summary of the method: as §1

[4] = compound: CC[C@H](C)[C@@H](C(=O)N[C@@H]([C@@H](C)O)C(=O)N[C@@H](CC(C)C)C(=O)[C@]1(CO1)C)NC(=O)[C@H]([C@@H](C)CC)N(C)C(=O)C [epoxomicin]
Summary of the method: as §1

[5] = compound: CCn1c(C(=O)N(C2CC2)C2CC2)cc2c3c(ncn3C)c(Nc3cc(C)n(C)n3)nc21
Summary of the method: as §1

[6] = compound: CCn1cc(-c2ccnc3[nH]c(-c4cccc(CN(C)C)c4)cc23)c(-c2ccc(NC(=O)N(C)C)cc2)n1
Summary of the method: as §1

[7] = compound: CN(C)CC(=O)Nc1ccc2[nH]c(=O)c3ccccc3c2c1
Summary of the method: as §1

[8] = compound: CN(CCOC1=CC=C(C=C1)C[C@H]2C(=O)NC(=O)S2)C3=CC=CC=N3 (racemic) [rosiglitazone]
Summary of the method: as §1

[9] = compound: CN1C2=C(C3=C1C(=O)N(N=C3)CC4=CC(=CC=C4)N)SC(=C2)S(=O)C
Summary of the method: as §1

[10] = compound: CN1CCC(CNc2ccc3ncc(-c4cccc(OC(F)(F)F)c4)n3n2)CC1
Summary of the method: as §1

[11] = compound: CN1CCN(CCOc2cc(OC3CCOCC3)c3c(Nc4c(Cl)ccc5c4OCO5)ncnc3c2)CC1 [saracatinib]
Summary of the method: as §1

[12] = compound: CN1CCN(c2nc(C3=C(c4c[nH]c5ccccc45)C(=O)NC3=O)c3ccccc3n2)CC1 [sotrastaurin]
Summary of the method: as §1

[13] = compound: CN1CC[C@H](c2c(O)cc(O)c3c(=O)cc(-c4ccccc4Cl)oc23)[C@H](O)C1 [alvocidib]
Summary of the method: as §1

[14] = compound: CN1CCc2c(c3ccccc3n2Cc2ccc(C(=O)NO)cc2)C1 [Tubastatin A]
Summary of the method: as §1

[15] = compound: CNC(=O)C1=CC=CC=C1NC2=NC(=NC=C2Cl)NC3=C(C=C(C=C3)N4CCOCC4)OC
Summary of the method: as §1

[16] = compound: CNC(=O)c1ccc(Nc2ncc(C(F)(F)F)c(NCc3nccnc3N(C)S(C)(=O)=O)n2)cc1 [defactinib]
Summary of the method: as §1

[17] = compound: CNCc1ccc(-c2[nH]c3cc(F)cc4c3c2CCNC4=O)cc1 [rucaparib]
Summary of the method: as §1

[18] = compound: CNc1nc(-c2ccc3c(N)n[nH]c3c2)cc(N2C[C@@H](C(=O)NC3CCCCC3)CC[C@H]2C)n1
Summary of the method: as §1

[19] = compound: COC(=O)N[C@@H](C)CNc1nccc(-c2cn(C(C)C)nc2-c2cc(Cl)cc(NS(C)(=O)=O)c2F)n1 [encorafenib]
Summary of the method: as §1

[20] = compound: COC(=O)[C@H](CCSC)NC(=O)C1=C(C=C(C=C1)NC[C@H](CS)N)C2=CC=CC=C2
Summary of the method: as §1

Sequence of UniProt Q9Y3I1 (Q9Y3I1 whole entry, looked up): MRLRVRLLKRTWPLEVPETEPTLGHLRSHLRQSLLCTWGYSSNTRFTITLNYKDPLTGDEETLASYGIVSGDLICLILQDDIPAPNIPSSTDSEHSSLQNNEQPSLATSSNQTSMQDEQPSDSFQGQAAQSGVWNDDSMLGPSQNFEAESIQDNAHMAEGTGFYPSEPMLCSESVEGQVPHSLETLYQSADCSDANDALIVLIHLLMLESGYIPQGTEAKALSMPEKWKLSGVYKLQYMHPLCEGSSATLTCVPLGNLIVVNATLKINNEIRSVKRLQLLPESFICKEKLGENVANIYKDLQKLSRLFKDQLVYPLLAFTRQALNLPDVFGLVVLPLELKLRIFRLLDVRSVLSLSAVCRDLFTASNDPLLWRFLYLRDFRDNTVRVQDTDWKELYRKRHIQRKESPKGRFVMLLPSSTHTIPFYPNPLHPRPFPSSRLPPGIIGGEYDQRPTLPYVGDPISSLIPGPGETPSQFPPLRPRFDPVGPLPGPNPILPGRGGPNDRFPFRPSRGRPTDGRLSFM
Sequence of UniProt Q86UL3 (Q86UL3 whole entry, looked up): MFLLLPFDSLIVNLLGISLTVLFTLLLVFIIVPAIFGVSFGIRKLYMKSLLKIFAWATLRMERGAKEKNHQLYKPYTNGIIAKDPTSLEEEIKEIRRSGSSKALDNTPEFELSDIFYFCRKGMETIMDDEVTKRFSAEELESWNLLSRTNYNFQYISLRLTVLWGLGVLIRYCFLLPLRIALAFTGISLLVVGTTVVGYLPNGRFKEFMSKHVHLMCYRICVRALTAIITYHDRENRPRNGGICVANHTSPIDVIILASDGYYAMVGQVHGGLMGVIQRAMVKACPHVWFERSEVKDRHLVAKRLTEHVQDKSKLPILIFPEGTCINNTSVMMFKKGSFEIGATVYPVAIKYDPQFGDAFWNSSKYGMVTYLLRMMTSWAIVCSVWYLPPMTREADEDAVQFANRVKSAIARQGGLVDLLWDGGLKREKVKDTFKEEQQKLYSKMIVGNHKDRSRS
Sequence of UniProt P23434 (P23434 whole entry, looked up): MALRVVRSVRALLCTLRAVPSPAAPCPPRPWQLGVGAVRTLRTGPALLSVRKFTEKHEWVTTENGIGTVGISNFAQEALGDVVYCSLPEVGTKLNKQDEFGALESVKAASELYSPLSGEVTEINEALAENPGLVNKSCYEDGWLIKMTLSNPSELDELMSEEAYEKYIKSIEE
Sequence of UniProt P36915 (P36915 whole entry, looked up): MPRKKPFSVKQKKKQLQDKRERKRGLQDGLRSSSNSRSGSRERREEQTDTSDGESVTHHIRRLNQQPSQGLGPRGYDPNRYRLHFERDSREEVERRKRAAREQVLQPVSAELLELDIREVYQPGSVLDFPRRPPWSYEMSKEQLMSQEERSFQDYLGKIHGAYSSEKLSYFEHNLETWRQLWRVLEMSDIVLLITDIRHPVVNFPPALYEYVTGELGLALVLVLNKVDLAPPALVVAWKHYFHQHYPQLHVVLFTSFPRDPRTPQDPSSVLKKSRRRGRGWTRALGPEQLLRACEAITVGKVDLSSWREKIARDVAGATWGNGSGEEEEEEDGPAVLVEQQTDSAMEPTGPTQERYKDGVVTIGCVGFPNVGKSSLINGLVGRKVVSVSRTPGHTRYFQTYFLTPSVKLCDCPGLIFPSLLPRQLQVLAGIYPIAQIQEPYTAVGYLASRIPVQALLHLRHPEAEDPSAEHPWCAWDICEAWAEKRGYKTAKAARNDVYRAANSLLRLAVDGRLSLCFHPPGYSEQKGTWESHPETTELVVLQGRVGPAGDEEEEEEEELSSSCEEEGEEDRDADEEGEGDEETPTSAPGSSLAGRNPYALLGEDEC
Sequence of UniProt P08754 (P08754 whole entry, looked up): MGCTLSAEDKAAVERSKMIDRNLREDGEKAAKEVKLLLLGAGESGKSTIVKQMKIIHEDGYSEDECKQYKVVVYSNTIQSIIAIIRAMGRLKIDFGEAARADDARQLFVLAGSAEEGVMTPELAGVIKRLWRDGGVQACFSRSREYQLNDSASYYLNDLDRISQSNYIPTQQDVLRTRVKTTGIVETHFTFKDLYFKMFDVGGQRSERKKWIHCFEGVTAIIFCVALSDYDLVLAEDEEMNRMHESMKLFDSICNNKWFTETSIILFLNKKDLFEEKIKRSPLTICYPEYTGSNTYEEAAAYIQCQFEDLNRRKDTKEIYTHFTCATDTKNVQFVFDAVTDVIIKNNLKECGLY
Sequence of UniProt Q9NVI1 (Q9NVI1 whole entry, looked up): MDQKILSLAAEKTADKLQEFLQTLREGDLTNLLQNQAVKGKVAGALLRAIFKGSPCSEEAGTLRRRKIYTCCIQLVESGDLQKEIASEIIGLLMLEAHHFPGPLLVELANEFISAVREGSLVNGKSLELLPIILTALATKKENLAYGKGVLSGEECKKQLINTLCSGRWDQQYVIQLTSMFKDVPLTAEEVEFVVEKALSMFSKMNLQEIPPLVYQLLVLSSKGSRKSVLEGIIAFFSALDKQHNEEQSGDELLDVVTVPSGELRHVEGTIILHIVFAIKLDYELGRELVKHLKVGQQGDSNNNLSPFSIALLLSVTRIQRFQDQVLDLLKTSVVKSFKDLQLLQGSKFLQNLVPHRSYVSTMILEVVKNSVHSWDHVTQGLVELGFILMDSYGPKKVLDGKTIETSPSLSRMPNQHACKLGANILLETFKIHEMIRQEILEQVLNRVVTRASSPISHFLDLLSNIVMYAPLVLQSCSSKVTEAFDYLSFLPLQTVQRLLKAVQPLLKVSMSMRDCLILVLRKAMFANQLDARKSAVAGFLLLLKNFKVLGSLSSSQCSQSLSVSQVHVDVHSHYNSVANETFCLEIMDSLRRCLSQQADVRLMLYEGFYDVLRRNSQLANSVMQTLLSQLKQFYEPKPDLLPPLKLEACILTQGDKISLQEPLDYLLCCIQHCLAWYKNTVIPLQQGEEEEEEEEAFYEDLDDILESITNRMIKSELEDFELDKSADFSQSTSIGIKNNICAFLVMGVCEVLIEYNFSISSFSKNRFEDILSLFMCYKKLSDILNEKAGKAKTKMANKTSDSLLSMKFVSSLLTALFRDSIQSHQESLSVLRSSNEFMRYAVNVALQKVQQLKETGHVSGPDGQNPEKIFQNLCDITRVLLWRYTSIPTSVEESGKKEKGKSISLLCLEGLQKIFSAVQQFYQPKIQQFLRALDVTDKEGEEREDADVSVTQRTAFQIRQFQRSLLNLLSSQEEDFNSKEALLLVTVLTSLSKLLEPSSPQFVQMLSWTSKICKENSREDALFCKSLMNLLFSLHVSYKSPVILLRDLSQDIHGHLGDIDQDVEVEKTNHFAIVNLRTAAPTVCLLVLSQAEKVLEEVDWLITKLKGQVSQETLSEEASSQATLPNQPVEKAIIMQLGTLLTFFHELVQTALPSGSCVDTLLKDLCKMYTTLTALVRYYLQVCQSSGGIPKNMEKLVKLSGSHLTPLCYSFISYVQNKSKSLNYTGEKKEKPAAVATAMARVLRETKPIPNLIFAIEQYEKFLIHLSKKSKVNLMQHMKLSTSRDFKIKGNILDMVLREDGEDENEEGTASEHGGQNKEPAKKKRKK
Sequence of UniProt Q9NP66 (Q9NP66 whole entry, looked up): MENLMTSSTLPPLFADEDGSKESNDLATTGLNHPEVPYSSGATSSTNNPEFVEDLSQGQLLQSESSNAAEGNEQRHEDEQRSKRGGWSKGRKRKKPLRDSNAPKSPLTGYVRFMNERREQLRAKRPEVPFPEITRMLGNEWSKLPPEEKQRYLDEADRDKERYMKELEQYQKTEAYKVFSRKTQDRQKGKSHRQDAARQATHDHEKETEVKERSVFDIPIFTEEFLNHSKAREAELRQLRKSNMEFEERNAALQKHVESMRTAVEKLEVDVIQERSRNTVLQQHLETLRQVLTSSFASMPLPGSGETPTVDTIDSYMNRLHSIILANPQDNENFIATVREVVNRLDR

| Target | log2 fold change [1] | log2 fold change [2] | log2 fold change [3] | log2 fold change [4] | log2 fold change [5] | log2 fold change [6] | log2 fold change [7] | log2 fold change [8] | log2 fold change [9] | log2 fold change [10] | log2 fold change [11] | log2 fold change [12] | log2 fold change [13] | log2 fold change [14] | log2 fold change [15] | log2 fold change [16] | log2 fold change [17] | log2 fold change [18] | log2 fold change [19] | log2 fold change [20] |
| --- | --- | --- | --- | --- | --- | --- | --- | --- | --- | --- | --- | --- | --- | --- | --- | --- | --- | --- | --- | --- |
| FANCI (UniProt Q9NVI1) | -0.277 (active) | -0.159 | 0.127 | -0.077 | -0.022 | -0.093 | 0.072 | 0.066 | -0.013 | -0.188 | -0.022 | -0.099 | -0.13 | -0.103 | -0.111 | -0.179 | 0.041 | -0.002 | 0.003 | -0.02 |
| HMG20A (UniProt Q9NP66) | 0.083 | -0.155 | 0.029 | -0.107 | -0.031 | 0 | 0.053 | 0.017 | 0.143 | -0.003 | 0.038 | -0.106 | -0.075 | 0.018 | 0.005 | 0.029 | -0.323 | -0.015 | -0.109 | -0.009 |
| GPAT4 (UniProt Q86UL3) | -0.042 | -0.046 | -0.036 | 0.063 | -0.01 | -0.039 | 0.029 | 0.008 | -0.063 | 0.143 | 0.042 | 0.046 | -0.046 | -0.039 | 0.04 | -0.017 | 0.055 | -0.069 | -0.021 | 0.031 |
| GNAI3 (UniProt P08754) | 0.089 | 0.147 | -0.011 | 0.014 | 0.036 | -0.071 | -0.012 | -0.101 | -0.046 | 0.075 | 0.063 | -0.011 | -0.02 | 0.046 | 0.093 | -0.041 | -0.009 | 0.025 | -0.004 | -0.003 |
| GCSH (UniProt P23434) | 0.055 | 0.065 | -0.078 | 0.005 | 0.05 | 0.023 | 0.028 | 0.053 | 0.012 | -0.338 (active) | -0.024 | 0.057 | 0.009 | -0.017 | 0.021 | -0.01 | -0.012 | -0.004 | -0.028 | -0.008 |
| FBXO7 (UniProt Q9Y3I1) | 0.079 | -0.198 | 0.044 | -0.012 | -0.066 | -0.295 (active) | 0.029 | 0.008 | -0.022 | 0.003 | -0.003 | 0.052 | -0.069 | 0.019 | 0.012 | -0.025 | 0.068 | 0.028 | -0.009 | -0.029 |
| GNL1 (UniProt P36915) | -0.095 | -0.229 (active) | 0.027 | 0.008 | -0.006 | -0.1 | 0.024 | 0.01 | -0.083 | -0.053 | 0.013 | 0.013 | -0.038 | 0.018 | 0.009 | 0.023 | -0.039 | 0.016 | 0.021 | -0.011 |
